According to PubChem BioAssay:
Calls of active or inactive are those of the source.

Experiments:
[1] = optical density shifts of acrAB sulA E. coli – strain DRC41, OD650, 48 h, E. coli filamentation inducer project, primary screen (AID 1152); details: higher = more signal, called active from +8 up or from −8 down;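 also: E. coli MC1000 strain DRC41 lacking acrAB efflux pump and sulA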
[2] = probe aLefty1 binding on compound microarray – biochemical, small-molecule microarray, 635/667 nm fluorescence, primary screen (AID 1153); details: higher = more signal;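 also: score merges spot fluorescence with signal-to-noise ratio from the scanned slide images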
[3] = plasmodial surface anion channel blockers, osmotic lysis – cell-based, P. falciparum Indochina, OD700, 1 h, primary screen (AID 1154); details: P. falciparum Indochina infected RBC osmotic lysis, higher = more signal, called active from +8 up or from −8 down
[4] = plasmodial surface anion channel blockers, osmotic lysis – cell-based, P. falciparum Indochina, OD700, 2 h, primary screen (AID 1155);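 also: lysis reports solute entry through the parasite surface anion channel PSAC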; details: P. falciparum Indochina infected erythrocytes, higher = more signal, called active from +8 up or from −8 down
[5] = changes in parasitized red cell lysis, either direction – P. falciparum Indochina, OD700, 3 h, PSAC antagonist project, primary screen (AID 1156); details: P. falciparum-infected erythrocytes, osmotic lysis, higher = more signal, called active from +8 up or from −8 down
[6] = plasmodial surface anion channel blockers, osmotic lysis – cell-based, P. falciparum Indochina, OD700, 18 h, primary screen (AID 1157); details: P. falciparum Indochina infected erythrocytes, osmotic lysis OD700, 18 h; higher = more signal, called active from +8 up or from −8 down
[7] = S6 kinase pathway phospho-S6 level changes – cell-based, A549, cytoblot, luminescence, serum-stimulated, primary screen (AID 1158); details: 5 h, higher = more signal;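 also: serum-stimulated A549 lung adenocarcinoma cells; signal is phosphorylated S6 detected by cytoblot immunostaining with HRP secondary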
[8] = biological target: NADPH oxidase 2 (Homo sapiens) (UniProt P04839); test: compounds shifting NOX2 Amplex Red fluorescence – cell-based, HEK293-NOX2, PMA-stimulated, NOX inhibitor project, primary screen (AID 1159); details: 45 min, higher = more signal, called active from +8 up or from −8 down; also: test concentration not given here
[9] = biological target: NADPH oxidase 4 (Homo sapiens) (UniProt Q9NPH5); test: compounds shifting NOX4 Amplex Red fluorescence – cell-based, HEK293-NOX4, tetracycline-induced, NOX inhibitor project, primary screen (AID 1160); details: HEK293-NOX4, Amplex Red H2O2 fluorescence, 45 min; higher = more signal, called active from +8 up or from −8 down
[10] = biological target: NADPH oxidase 5 (Homo sapiens) (UniProt Q96PH1); test: compounds shifting NOX5 Amplex Red fluorescence – cell-based, HEK293-NOX5, NOX inhibitor project, primary screen (AID 1161); details: HEK293-NOX5, ionomycin, 45 min, higher = more signal
NADPH oxidase 5 (Homo sapiens), sequence (Q96PH1 whole entry, looked up): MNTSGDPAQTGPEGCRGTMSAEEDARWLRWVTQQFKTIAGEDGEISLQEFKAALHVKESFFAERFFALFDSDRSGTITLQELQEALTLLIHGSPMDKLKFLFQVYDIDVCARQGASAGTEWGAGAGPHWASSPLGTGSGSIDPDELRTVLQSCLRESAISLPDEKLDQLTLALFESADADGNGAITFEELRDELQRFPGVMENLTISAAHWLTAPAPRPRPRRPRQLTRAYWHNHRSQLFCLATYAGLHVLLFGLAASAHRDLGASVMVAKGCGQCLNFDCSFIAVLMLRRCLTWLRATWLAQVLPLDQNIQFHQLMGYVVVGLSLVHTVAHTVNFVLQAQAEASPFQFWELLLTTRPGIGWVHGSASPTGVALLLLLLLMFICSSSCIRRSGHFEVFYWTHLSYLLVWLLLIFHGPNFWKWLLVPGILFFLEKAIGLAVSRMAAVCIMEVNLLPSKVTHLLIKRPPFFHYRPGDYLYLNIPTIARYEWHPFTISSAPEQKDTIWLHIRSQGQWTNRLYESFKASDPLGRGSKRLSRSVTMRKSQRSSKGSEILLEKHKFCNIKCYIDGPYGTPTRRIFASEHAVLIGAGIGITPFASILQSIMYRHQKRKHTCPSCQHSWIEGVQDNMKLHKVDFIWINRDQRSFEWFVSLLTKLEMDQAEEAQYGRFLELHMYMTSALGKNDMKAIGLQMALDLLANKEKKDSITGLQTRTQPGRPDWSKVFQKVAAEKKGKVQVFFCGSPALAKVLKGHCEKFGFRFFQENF

NADPH oxidase 2 (Homo sapiens), sequence (P04839 whole entry, looked up): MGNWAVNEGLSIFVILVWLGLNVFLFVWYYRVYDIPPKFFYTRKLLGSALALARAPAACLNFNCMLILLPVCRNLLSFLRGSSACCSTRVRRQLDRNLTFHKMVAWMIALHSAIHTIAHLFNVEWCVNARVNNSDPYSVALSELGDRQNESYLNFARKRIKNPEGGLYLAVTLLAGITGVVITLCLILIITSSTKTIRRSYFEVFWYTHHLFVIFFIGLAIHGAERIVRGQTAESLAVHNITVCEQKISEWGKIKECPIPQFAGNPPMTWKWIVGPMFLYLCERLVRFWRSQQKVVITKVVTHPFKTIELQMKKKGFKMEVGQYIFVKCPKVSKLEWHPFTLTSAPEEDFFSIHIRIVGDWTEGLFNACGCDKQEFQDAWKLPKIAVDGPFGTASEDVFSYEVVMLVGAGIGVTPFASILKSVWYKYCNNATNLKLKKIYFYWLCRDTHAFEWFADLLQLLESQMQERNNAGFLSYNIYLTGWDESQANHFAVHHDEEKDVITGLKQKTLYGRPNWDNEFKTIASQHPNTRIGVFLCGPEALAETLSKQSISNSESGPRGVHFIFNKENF
NADPH oxidase 4 (Homo sapiens), sequence (Q9NPH5 whole entry, looked up): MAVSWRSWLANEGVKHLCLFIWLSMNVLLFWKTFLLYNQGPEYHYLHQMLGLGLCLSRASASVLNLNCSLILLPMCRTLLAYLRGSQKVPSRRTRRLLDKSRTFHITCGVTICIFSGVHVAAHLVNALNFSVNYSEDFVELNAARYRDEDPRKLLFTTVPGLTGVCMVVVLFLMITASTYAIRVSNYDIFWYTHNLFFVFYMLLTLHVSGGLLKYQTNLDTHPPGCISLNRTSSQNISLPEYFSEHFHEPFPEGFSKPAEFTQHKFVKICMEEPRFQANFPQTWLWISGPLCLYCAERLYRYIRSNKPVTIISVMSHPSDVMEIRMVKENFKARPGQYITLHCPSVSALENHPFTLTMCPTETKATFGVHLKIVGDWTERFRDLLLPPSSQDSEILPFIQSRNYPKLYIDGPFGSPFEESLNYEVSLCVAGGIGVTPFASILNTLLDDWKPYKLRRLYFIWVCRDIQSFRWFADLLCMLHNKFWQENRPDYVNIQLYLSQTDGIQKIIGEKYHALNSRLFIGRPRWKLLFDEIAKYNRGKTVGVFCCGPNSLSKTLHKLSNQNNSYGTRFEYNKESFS

| SMILES | z-score [1] | composite z-score [2] | z-score [3] | z-score [4] | z-score [5] | z-score [6] | z-score [7] | z-score [8] | z-score [9] | z-score [10] |
| --- | --- | --- | --- | --- | --- | --- | --- | --- | --- | --- |
| CCN1C(=O)[C@H]2[C@H]3[C@H](O)[C@H](O)CC(=NOCC=C(C)CCC=C(C)C)[C@@H]3CC[C@H]2C1=O | -1.27 (inactive) | -0.22 | 1.17 (inactive) | 0.579 (inactive) | 0.0742 (inactive) | 0.134 (inactive) | -0.23 | 1.56 (inactive) | 0.207 (inactive) | -1.06 |
| CCc1cc2c(nc1CC)CCN(CCC(C)=NO[C@@H]1O[C@H](COC(C)=O)[C@@H](OC(C)=O)[C@H](OC(C)=O)[C@H]1OC(C)=O)C2 | -1.13 (inactive) | -0.0929 | -0.451 (inactive) | -1.01 (inactive) | 1.42 (inactive) | -1.67 (inactive) | 1.83 | 0.0419 (inactive) | 0.47 (inactive) | 1.03 |
| COC(=O)CC=C[C@@H](C)[C@@H](C=NOC[C@@H](C)[C@H](OCc1ccccc1)C(C)C)NS(=O)(=O)c1ccc(C)cc1 | -0.795 (inactive) | -0.0011 | 2.91 (inactive) | 0.988 (inactive) | 1.2 (inactive) | 0.808 (inactive) | -0.222 | 0.787 (inactive) | -0.183 (inactive) | -1.19 |
| CC(C)(C)N1C(=O)[C@H]2[C@H]3[C@H](O)[C@H](O)CC(=NOC[C@@H](O)COCc4ccco4)[C@H]3CC[C@H]2C1=O | 0.0965 (inactive) | 0.21 | 1.18 (inactive) | -0.423 (inactive) | 0.0556 (inactive) | 0.33 (inactive) | -0.159 | 0.119 (inactive) | 0.0791 (inactive) | 0.188 |
| CCOC(=O)CCN1C(=O)[C@H]2[C@H]3[C@H](O)[C@H](O)CC(=NOCC=C(C)CCC=C(C)C)[C@@H]3CC[C@H]2C1=O | -0.879 (inactive) | -0.193 | 0.0845 (inactive) | 0.278 (inactive) | -0.931 (inactive) | -0.014 (inactive) | 0.233 | -0.737 (inactive) | 0.511 (inactive) | -0.0503 |
| CC(CCN1CCCc2nc(C)c(C)cc21)=NO[C@H](C)c1cn([C@@H]2COC[C@H]2O)nn1 | 0.686 (inactive) | 0.184 | 1.65 (inactive) | 0.763 (inactive) | 0.09 (inactive) | 0.564 (inactive) | -0.607 | -0.61 (inactive) | -0.259 (inactive) | 0.371 |
| CO[C@H]1COC(=O)[C@H](C)COC(=O)[C@@H](OCc2ccccc2)C=C[C@@H]1C | 0.623 (inactive) | -0.193 | 0.345 (inactive) | 0.0669 (inactive) | -0.258 (inactive) | 0.0584 (inactive) | 0.893 | -0.596 (inactive) | 0.603 (inactive) | 0.214 |
| C=CCOCC1CN2[C@@H](CC[C@@H](C)[C@@H]2c2ccc(Br)cc2)C(=O)O1 (stereo not given in full) | 0.298 (inactive) | -0.147 | 0.517 (inactive) | 0.456 (inactive) | -1.14 (inactive) | 0.247 (inactive) | -0.665 | 0.286 (inactive) | -0.604 (inactive) | -2.74 |
| COC(=O)CC=C[C@@H](C)[C@@H](C=NOC[C@@H](O)COCc1ccco1)OC | 0.245 (inactive) | -0.202 | 0.202 (inactive) | 0.322 (inactive) | -0.0838 (inactive) | 0.145 (inactive) | 0.564 | -0.499 (inactive) | 0.024 (inactive) | 0.403 |
| CC(C)[C@@H](OCc1ccccc1)[C@H](C)C=NOC[C@@H](O)[C@H]1O[C@@H]2OC(C)(C)O[C@@H]2[C@H]1O | -1.74 (inactive) | -0.25 | 0.0248 (inactive) | -0.211 (inactive) | 0.122 (inactive) | 0.124 (inactive) | -0.898 | 1.09 (inactive) | -1.94 (inactive) | 0.165 |
| CON=C(C)CCC(=O)OC[C@H]1O[C@H](C#Cc2ccccc2)C=C[C@@H]1Oc1ccc(C)cc1 | -2.47 (inactive) | -0.0141 | 2.13 (inactive) | 0.277 (inactive) | -0.73 (inactive) | 0.073 (inactive) | -0.57 | -2.16 (inactive) | -2.25 (inactive) | -0.0339 |
| CC1(C)O[C@H]2O[C@H]([C@H](O)CON=C3[C@H]4CCn5c(=O)n(-c6ccccc6)c(=O)n5[C@H]4[C@H](O)[C@@H]4O[C@H]34)[C@H](O)[C@H]2O1 | -0.169 (inactive) | -0.0375 | 0.246 (inactive) | 0.282 (inactive) | 0.267 (inactive) | 0.343 (inactive) | -0.693 | 0.197 (inactive) | 0.0828 (inactive) | -0.47 |
| C[C@H]1CC[C@@H](C(=O)O)N[C@@H]1c1ccc(C#Cc2ccccc2)cc1 | -0.553 (inactive) | -0.101 | 0.0311 (inactive) | -0.0838 (inactive) | 0.26 (inactive) | -0.267 (inactive) | -0.895 | -0.217 (inactive) | 1.11 (inactive) | 1.93 |
| COC(=O)CC=C[C@@H](C)[C@@H](C=NOC[C@@H](O)[C@H]1O[C@@H]2OC(C)(C)O[C@@H]2[C@H]1O)OC | 0.29 (inactive) | -0.0603 | 0.332 (inactive) | 0.453 (inactive) | 0.141 (inactive) | 0.443 (inactive) | -0.332 | 0.144 (inactive) | -0.51 (inactive) | 0.15 |
| O=C1C[C@@H](O)[C@@H](O)[C@@H]2[C@@H]3C(=O)N(c4ccc(F)cc4F)C(=O)[C@@H]3CC[C@H]12 | -0.706 (inactive) | -0.147 | -0.0503 (inactive) | 0.0554 (inactive) | -0.737 (inactive) | 0.06 (inactive) | 0.0123 | 1.09 (inactive) | 0.366 (inactive) | -0.158 |
| C[C@H]1C=CCC(=O)OC[C@H](C)C(=O)N2CCC[C@H]2C(=O)OC1 | 0.392 (inactive) | -0.199 | 0.158 (inactive) | -0.157 (inactive) | 0.484 (inactive) | 0.0217 (inactive) | -0.732 | 0.166 (inactive) | 0.515 (inactive) | -0.957 |
| CCOC(=O)[C@H](CC(C)C)NC(=O)CCC1CC(OC(=O)NCc2ccc3c(c2)OCO3)CC2(CCCC(COC(=O)NCCC(C)C)O2)O1 (stereo not given in full) | -0.213 (inactive) | -0.768 | 2.17 (inactive) | -0.299 (inactive) | -0.443 (inactive) | 0.0255 (inactive) | -0.0096 | 0.246 (inactive) | 0.115 (inactive) | 0.165 |
| CC#CCOCCC=C1c2ccccc2[C@@H](OC)[C@@H]1C | 0.673 (inactive) | -0.0004 | 1.25 (inactive) | -0.16 (inactive) | -0.156 (inactive) | 0.0739 (inactive) | -0.161 | 0.114 (inactive) | 0.936 (inactive) | 0.696 |
| CO[C@@H]1COC(=O)[C@H](CCSC)NC(=O)CC=C[C@@H](C)COC(=O)[C@@H]2CCCN2C(=O)CC=C[C@H]1C | -0.785 (inactive) | 0.224 | 0.911 (inactive) | 0.727 (inactive) | 0.537 (inactive) | 0.354 (inactive) | -0.235 | -2.15 (inactive) | -0.045 (inactive) | 0.887 |
| CCOC(=O)[C@H](Cc1ccccc1)NC(=O)CCC1CC(OC(=O)NCc2cccc3ccccc23)CC2(CCCC(COC(=O)NCC3CCCCC3)O2)O1 (stereo not given in full) | 0.0278 (inactive) | -0.0662 | 1.78 (inactive) | -0.393 (inactive) | -1.94 (inactive) | -0.611 (inactive) | -0.154 | 0.746 (inactive) | 0.745 (inactive) | 0.517 |
| CON(C)C(=O)c1nnc2c(n1)[nH]c1ccccc12 | -0.398 (inactive) | -0.161 | 1.61 (inactive) | 0.235 (inactive) | -0.322 (inactive) | 0.0008 (inactive) | -0.133 | 1.04 (inactive) | 0.103 (inactive) | 0.836 |
| COc1ccc(O[C@H]2C=C[C@@H](c3ccccc3)O[C@@H]2CON=C(C)CCN2CCCc3nc(C)c(C)cc32)cc1 | 0.379 (inactive) | 0.0341 | 4.35 (inactive) | 0.711 (inactive) | 0.938 (inactive) | 0.588 (inactive) | -0.121 | -1.81 (inactive) | -0.049 (inactive) | -0.297 |
| C[C@@H](c1ccccc1)N1C(=O)[C@H]2[C@H]3[C@H](O)[C@H](O)CC(=NOC[C@@H](O)COCc4ccco4)[C@H]3CC[C@H]2C1=O | -0.309 (inactive) | -0.201 | 2.04 (inactive) | -0.0645 (inactive) | 0.33 (inactive) | 0.332 (inactive) | -0.632 | -1.37 (inactive) | 0.529 (inactive) | 0.122 |
| CC(C)C(=O)N[C@H]1CCCN1C(=O)C=Cc1ccccc1 | -1.05 (inactive) | 0.271 | 1.35 (inactive) | 0.627 (inactive) | 0.632 (inactive) | 0.346 (inactive) | -0.53 | 0.679 (inactive) | 0.913 (inactive) | -0.732 |
| CCN1C(=O)[C@H]2[C@H]3[C@H](O)[C@H](O)CC(=NO[C@H](C)c4cn([C@@H]5COC[C@H]5O)nn4)[C@@H]3CC[C@H]2C1=O | -0.712 (inactive) | -0.322 | 2.21 (inactive) | 0.76 (inactive) | 0.436 (inactive) | 0.564 (inactive) | -0.582 | 0.477 (inactive) | 0.226 (inactive) | 0.919 |
| CC(C)=CCCC(C)=CCON=C1C[C@@H](O)[C@@H](O)[C@@H]2[C@@H]3C(=O)N(C4CCCCC4)C(=O)[C@@H]3CC[C@H]12 | 0.693 (inactive) | -0.132 | 7.24 (inactive) | 0.991 (inactive) | 1.11 (inactive) | 0.645 (inactive) | -0.319 | -0.693 (inactive) | -1.02 (inactive) | -4.91 |
